The values below come from PubChem BioAssay (NCI).

Assay in all cases: NCI-60 one-dose screen, 48 h (100 = growth as untreated, 0 = no growth, -100 = all killed)
One test has as its system EKVX NSCLC. The note with it: 10 µM unless noted.
In another test the test system is SN12C renal. The note with it: 10 µM unless noted.
The test system of the next test is UO-31 renal. The following applies: 10 µM unless noted.
The subject of a further test is TK-10 renal. The following applies: 10 µM unless noted.
The subject of the next test is ACHN renal. The following applies: 10 µM unless noted.
For the next test, the system named is A498 renal. The following applies: 10 µM unless noted.
The test system of another test is CCRF-CEM leukemia. The following applies: 10 µM unless noted.
The next test has as its system SR leukemia. The following applies: 10 µM unless noted.
The test system of a further test is RPMI-8226 leukemia. The following applies: 10 µM unless noted.
The test system of another test is OVCAR-8 ovarian. The note with it: 10 µM unless noted.
In another test the test system is OVCAR-5 ovarian. The note with it: 10 µM unless noted.
For a further test, the system named is OVCAR-4 ovarian. The following applies: 10 µM unless noted.
Another test deals with SK-OV-3 ovarian. The following applies: 10 µM unless noted.
The test system of another test is IGROV1 ovarian. The following applies: 10 µM unless noted.
The subject of a further test is HS 578T breast. The note with it: 10 µM.
The test system of a further test is NCI/ADR-RES ovarian. The note with it: 10 µM unless noted.
For the next test, the system named is OVCAR-3 ovarian. The note with it: 10 µM unless noted.
The next test concerns MOLT-4 leukemia. The note with it: 10 µM unless noted.

This is part of a sample that, as a whole, favours compounds with a hit. Of some 83,000 tested, about 20% had one in any assay.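 Treatment: one concentration, 48 hours, 96-well format. Scoring: percent growth, with anything below 10 considered active.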 Unmarked numbers belong to inactive results. Activity calls are given as the source filed them.

Turning to `COc1ccc(/C(=C\c2cc(OC)c(OC)c(OC)c2)C(=O)N2CCCNCC2)cc1`, the growth with EKVX NSCLC is 104%; in the test on SN12C renal it was 106%; in the test with UO-31 renal, 85.9%; in the test with TK-10 renal, 101%; in the test on ACHN renal, 109%; in the test on A498 renal, 99.1%. Moreover, the growth with CCRF-CEM leukemia is 99.9%; in the test with SR leukemia, 103%; with RPMI-8226 leukemia, 107%; in the test on OVCAR-8 ovarian, 103%; in the test on OVCAR-5 ovarian, 111%; with OVCAR-4 ovarian, 112%. In addition, the growth in the test with SK-OV-3 ovarian is 103%; in the test with IGROV1 ovarian, 113%; in the test with HS 578T breast, 107%; with NCI/ADR-RES ovarian it was 112%.
Consider `CC(=O)c1cc(C(=O)c2ccc3c(c2)Sc2ccccc2N3)c2c(C)cccn12`, for which the growth with EKVX NSCLC was 38.1%; in the test with SN12C renal, 35.5%; with UO-31 renal, 34.1%; in the test on TK-10 renal it was 56.9%; with ACHN renal, 32.4%; in the test with A498 renal it was -5.33% (active). Besides, the growth with CCRF-CEM leukemia was 16.3%; in the test on SR leukemia, 12.8%; with RPMI-8226 leukemia it was 15.7%; in the test on OVCAR-8 ovarian, 18.8%; with OVCAR-5 ovarian, 45.4%; in the test with OVCAR-4 ovarian it was 47%. The growth with SK-OV-3 ovarian is 25.1%; in the test on IGROV1 ovarian, 34.1%; in the test on OVCAR-3 ovarian it was -27.5% (active); with HS 578T breast it was 56.2%; with NCI/ADR-RES ovarian, 9.46% (active).
Turning to `CCCCc1n(Cc2ccc3ccccc3n2)cc[n+]1Cc1ccc2ccccc2n1`, the growth with EKVX NSCLC is 50.9%; in the test on SN12C renal, 4.6% (active); in the test on UO-31 renal it was 83.5%; in the test with TK-10 renal it was 27.6%; with ACHN renal, 96.1%; with A498 renal, 7.39% (active). Also, the growth in the test with CCRF-CEM leukemia is 23.3%; in the test on MOLT-4 leukemia it was 14.9%; in the test with SR leukemia, 6.57% (active); in the test with RPMI-8226 leukemia, -20.3% (active); in the test with OVCAR-8 ovarian it was 15%; with OVCAR-5 ovarian, 25.2%. The growth is 14% in the test with OVCAR-4 ovarian; 24.4% in the test with SK-OV-3 ovarian; 17.8% in the test with IGROV1 ovarian; 9.83% (active) in the test with OVCAR-3 ovarian; 41.5% in the test on HS 578T breast; 97.9% in the test with NCI/ADR-RES ovarian.
In the case of `COc1ccc(/C=C(/C(=O)N2CCN(c3ccccc3)CC2)c2cc(OC)c(OC)c(OC)c2)cc1N`, the growth in the test with EKVX NSCLC was 41.1%; with SN12C renal, 40.1%; in the test on UO-31 renal, 52.1%; in the test with TK-10 renal, 63.5%; in the test with ACHN renal, 35.1%; in the test with A498 renal it was -2.34% (active). The growth was 8.84% (active) in the test on CCRF-CEM leukemia; 10.1% in the test with MOLT-4 leukemia; 12.5% with SR leukemia; 7.73% (active) in the test on RPMI-8226 leukemia; 19.7% in the test with OVCAR-8 ovarian; 53.2% in the test with OVCAR-5 ovarian. In addition, the growth was 52.3% in the test on OVCAR-4 ovarian; 36.9% in the test on SK-OV-3 ovarian; 36.3% in the test on IGROV1 ovarian; -43.8% (active) in the test with OVCAR-3 ovarian; 36.6% with HS 578T breast; 7.6% (active) in the test with NCI/ADR-RES ovarian.
For the compound `CCCCN(CCCC)CCCN=c1nc2c(c(N)n1-c1ccccc1)c(=S)n(-c1ccccc1)c(=S)n2-c1ccccc1`, the growth in the test on EKVX NSCLC was -74.2% (active); with SN12C renal, -99.2% (active); in the test on UO-31 renal, -80.9% (active); in the test with TK-10 renal it was -89.6% (active); with ACHN renal it was -95.8% (active); with A498 renal, -100% (active). Also, the growth with CCRF-CEM leukemia was -78.4% (active); in the test on MOLT-4 leukemia, -55.8% (active); in the test with SR leukemia, -65.2% (active); in the test on RPMI-8226 leukemia, -53.4% (active); in the test with OVCAR-8 ovarian it was -36.1% (active); in the test with OVCAR-4 ovarian it was -82% (active). For the same compound, the growth with SK-OV-3 ovarian was -86.5% (active); with IGROV1 ovarian, -70.9% (active); with OVCAR-3 ovarian, -100% (active); in the test on HS 578T breast it was -64.6% (active); in the test on NCI/ADR-RES ovarian, -71.1% (active).
In the case of `O=c1[nH]cnc2nc[nH]c12`, the growth with EKVX NSCLC is 81.6%; in the test on SN12C renal it was 96.7%; in the test on UO-31 renal it was 94.2%; with TK-10 renal it was 115%; in the test with ACHN renal it was 103%; with A498 renal it was 87.9%. Also, the growth in the test on CCRF-CEM leukemia was 120%; in the test with MOLT-4 leukemia it was -45.9% (active); with SR leukemia, 48.8%; with RPMI-8226 leukemia, 93.5%; with OVCAR-8 ovarian, 76.9%; in the test on OVCAR-4 ovarian it was 94.5%. Moreover, the growth in the test with SK-OV-3 ovarian was 121%; with IGROV1 ovarian, 109%; in the test on OVCAR-3 ovarian, 174%; with HS 578T breast, 123%; with NCI/ADR-RES ovarian it was 97.8%.
As to `Cc1n(Cc2ccc3ccccc3n2)cc[n+]1Cc1ccc2ccccc2n1`, the growth in the test with EKVX NSCLC was 80.7%; with SN12C renal it was 77.9%; with UO-31 renal, 87.3%; with TK-10 renal it was 80.8%; in the test with ACHN renal, 103%; with A498 renal, 88.5%. For the same compound, the growth was 76.2% in the test on CCRF-CEM leukemia; 98.3% in the test with MOLT-4 leukemia; 48.8% in the test on SR leukemia; 24.6% in the test on RPMI-8226 leukemia; 97.9% in the test on OVCAR-8 ovarian; 83.4% with OVCAR-5 ovarian. The growth was 24.1% in the test on OVCAR-4 ovarian; 91.1% in the test with SK-OV-3 ovarian; 64.4% in the test on IGROV1 ovarian; 54.8% with OVCAR-3 ovarian; 92.1% in the test on HS 578T breast; 98.7% in the test on NCI/ADR-RES ovarian.
`CCSc1ccc([C@@H]2[C@@H](O)C(=O)N2c2cc(OC)c(OC)c(OC)c2)cc1`: the growth in the test with EKVX NSCLC was 52.3%; with SN12C renal, 38.8%; in the test with UO-31 renal, 50.5%; in the test on TK-10 renal it was 77.2%; with ACHN renal it was 32.7%; in the test on A498 renal it was -10.6% (active). The growth is 11.9% with CCRF-CEM leukemia; 11.7% in the test with SR leukemia; 8.48% (active) in the test with RPMI-8226 leukemia; 16.1% in the test on OVCAR-8 ovarian; 54.8% in the test with OVCAR-5 ovarian; 41.7% in the test on OVCAR-4 ovarian. Also, the growth is 39.1% in the test with SK-OV-3 ovarian; 32.5% in the test on IGROV1 ovarian; -3.92% (active) in the test on OVCAR-3 ovarian; 46.5% in the test on HS 578T breast; 8.62% (active) in the test with NCI/ADR-RES ovarian.
